Assay outcomes deposited in PubChem BioAssay by University of Kansas High Throughput Screening Laboratory.
This is a sample that favours compounds with a hit; in the whole collection about 3.5% have one here.
Pf apPOL inh – Pf-apPOL inhibitors, biochemical, fluorescence; AID 1794808, 2022; Recombinant Pf-apPOL, molecular beacon fluorescence, 1.5 h; inhibition, % at 10 µM; 210,000 tested, 0.25% active; Plasmodium falciparum apicoplast DNA polymerase (apPOL)
mHTT CaM bind – mutant huntingtin-calmodulin interaction inhibitors – biochemical, AlphaScreen, primary screen | inhibition, % at 15 µM | 190,000 tested, 3.6% active | AID 1671202, 2021 | P42858 | AlphaScreen His-mHTT/GST-CaM binding, luminescence
Large screens that a line does not name were inactive. No stated cut-off is given here; in the data, active means inhibition above about 50%; inactive means the rest.

Cc1ccc(C(Nc2ccccn2)c2ccc3ccc(C)nc3c2O)cc1 (centres undefined)	mHTT CaM bind 72
Cc1ccccc1-n1nc2c(c1NC(=O)c1ccco1)CSC2	none
Cc1ccc(C2=C/C(=C\c3ccccc3C)C(=O)O2)cc1	none
COc1cc(C=C2SC(=S)N(c3ccc(O)c(C(=O)O)c3)C2=O)ccc1O	mHTT CaM bind 54
CN(Cc1ccccc1)S(=O)(=O)c1cc(C(=O)Nc2ccc(F)c(F)c2)ccc1F	none
CC1(c2ccccc2)CC(C)(C)N(C(=O)C(F)(F)F)c2ccccc21 (centres undefined)	none
Cc1cc(C)c(S(=O)(=O)N=C2C=CC(=O)c3ccccc32)cc1C	mHTT CaM bind 98
CCC(=O)Nc1c(-c2ccc(F)c(F)c2)n[nH]c1CC	none
O=C1CC[C@@H](OCc2ccccc2)CCN1CC[C@H](Sc1ccccc1)c1ccccc1	mHTT CaM bind 59
COc1ccc(CN2CCCCC2c2nc(-c3ccncc3)no2)cc1 (centres undefined)	none
Cc1cc(-c2nc(-c3ccnn3S(=O)(=O)c3cccc(C(F)(F)F)c3)cs2)no1	none (no result: mHTT CaM bind)
CSc1sc(C)cc1C1C(C#N)=C(N)N(c2ccc([N+](=O)[O-])cc2)C2=C1C(=O)CCC2 (centres undefined)	none
O=C(c1c(F)cccc1F)N1CCCC(c2ccnc(-c3ccccc3)n2)C1 (centres undefined)	none
Oc1c(C=Nc2ccc(F)cc2)[nH]c2ccc(Br)c(Cl)c12	none
Cc1c(C(C)(C)C)sc(=NS(=O)(=O)c2cccc([N+](=O)[O-])c2)n1C	none
CC(=O)Nc1cccc(NC(=O)c2sc3nc(-c4ccccc4)cn3c2C)c1	none
COc1ccccc1NC(=O)c1c(NC(=O)Cc2ccccc2)sc2c1CCC2	none
O=C(CN1CCN(C(=O)Nc2ccccc2)CC1=O)NCc1ccccc1Cl	none
COc1ccc(C2C(C(=O)Nc3cc(C)ccc3OC)CCC(=O)N2c2ccc(OC)cc2)cc1 (centres undefined)	mHTT CaM bind 56
COc1cc(/C=C2/C(=O)N(c3ccccc3)N=C2C)cc(OC)c1O	mHTT CaM bind 52.0
CCCN1C(=O)Cc2cc(C(=O)N3CCN(c4ccccc4C)CC3)ccc21	mHTT CaM bind 55
CCNc1cc(N2CCCC(CCC(=O)NCCN3CCCCC3)C2)ncn1 (centres undefined)	none
COc1ccc(-c2cc(=O)n(CC(=O)N3CCN(C(=O)c4ccco4)CC3)cn2)cc1	none
CCCn1c(C(=O)N(C)Cc2ccccc2)cc2sc(Br)cc21	none
Cc1ccc(CN2C(=O)c3ccccc3C2C(=O)NC2CCC(C)CC2)cc1 (centres undefined)	none
O=S(=O)(C1CC1)N1CCCC2(C1)Nc1ccccc1NC2=NCc1ccccc1 (centres undefined)	mHTT CaM bind 62
CC1(C)C2CCC1(C)C(OCC(O)CN1CCN(Cc3ccc(Cl)cc3)CC1)C2 (centres undefined)	mHTT CaM bind 100
O=c1c([N+](=O)[O-])c(Cl)c2ccccc2n1-c1ccccc1	mHTT CaM bind 100.0
CC(CCc1ccccc1)NC(=O)Cn1cnc2c1c(=O)n(C)c(=O)n2C (centres undefined)	none
COc1cc(OC)c(OC)cc1CN1CCN(Cc2cccc(OC)c2OC)CC1	none
COc1ccccc1CC(=O)Nc1cc(C)ccn1	none
COc1ccc(S(=O)(=O)N2CCN(C(=O)C(c3ccccc3)c3ccccc3)CC2)cc1	none
COc1cc(OC)c2ccc(=O)oc2c1C(CCN1CCCC1)c1ccc(N(C)C)cc1 (centres undefined)	none
O=C(O)c1c[nH]c(=O)[nH]c1=O	none (no result: Pf apPOL inh)
COc1ccc(C2/C=C\CN(C(=O)c3ccccc3)[C@@H](Cc3ccccc3)C(=O)N2Cc2ccc(F)cc2)cc1 (some centres undefined)	mHTT CaM bind 87.3
CN(C)S(=O)(=O)c1ccc(C(=O)Nc2nc(-c3cccs3)cs2)cc1	none
CC(C)[C@H]1COCCS(=O)(=O)N1Cc1ccccc1-c1cccc2c1oc1ccccc12	mHTT CaM bind 53
O=C(Nc1nncs1)C1CC(=O)N(CCc2c[nH]c3ccc(Cl)cc23)C1 (centres undefined)	none
O=C(O)CN1C(=O)C(=O)c2ccccc21	none
CCCC1C(=O)CC(c2ccccc2)NC1c1ccccc1 (centres undefined)	none
CCc1c(C2CCN(C(=O)c3cc(C)on3)CC2)noc1N	none
CCC(=O)N1c2ccccc2NC2=C(C(=O)CC(C)(C)C2)C1CC1CC=C(C)C1(C)C (centres undefined)	mHTT CaM bind 59.0
Cn1nccc1C(=O)N1CCc2[nH]nc(-c3ccc(F)cc3)c2C1	none
Cc1ccc(C(C)C)cc1S(=O)(=O)N1CCN(c2ccccc2)CC1	none
COc1ccccc1C1(CNS(=O)(=O)c2ccc3c(c2)CCCC3)CCOCC1	none
O=C(CN1C(=O)/C(=C/c2cccc(Cl)c2)Sc2ccccc21)NCCN1CCCCCC1	mHTT CaM bind 54.0
CC(C)CC1C(=O)N(Cc2cn(CC3CCCCC3)nn2)CCS(=O)(=O)N1Cc1ccc(-c2ccncc2)cc1 (centres undefined)	mHTT CaM bind 64.8
COc1ccc(OC)c(N2CCN(C(=O)c3ccc(Cl)cc3)C(C)C2=O)c1 (centres undefined)	none
COc1ccc(/C=C2\SC(=N)NC2=O)c(OC)c1	none
CCC(Sc1nc2n[nH]c(C)c2c(=N)n1-c1cccc(Cl)c1)C(=O)NCCOC (centres undefined)	mHTT CaM bind 61
Cc1ccc(C)c(N2CCN(C(=O)c3cn4c(n3)CCCC4)CC2)c1	mHTT CaM bind 51
CCOC(=O)c1sc(NC(=O)c2ccc3ncsc3c2)c(C#N)c1C	none
CC(=O)c1ccc2c3c([nH]c2c1)CCCC3	none
CC1=C(C(=O)Nc2cccc(C(F)(F)F)c2)C2(CCCCC2)OC1=O	none
O=C(c1cccc(F)c1)c1coc2ccc(Cl)cc2c1=O	none
CCc1ccc(NC(=O)c2cncc(-c3ccc(C)cc3)c2)cc1	none
C[C@H](c1ccccc1)N1C[C@H](COCc2ccccc2)Oc2cc(N3CC[C@@H](O)C3)ccc2S1(=O)=O	mHTT CaM bind 53.6
CC(=O)N1/C(=C/c2ccncc2)C(=O)c2ccccc21	none
Cc1nnc(C)c2c(C)n(-c3ccc4ncccc4c3)c(C)c12	none
CC(C)C(C(=O)O)N1C(=O)C(=Cc2cccc(Br)c2)SC1=S (centres undefined)	mHTT CaM bind 58.8
CC(C)(C)c1ccc(C(=O)N2CCN(CC(F)(F)F)CC2)cc1	none
COc1ccc(N=C2C(=O)N3c4c(cc(C)cc42)C(C)=CC3(C)C)cc1	mHTT CaM bind 72
NC(N)=Nc1nc(-c2ccccc2)c2ccccc2n1	mHTT CaM bind 73
CC1CCC2(CC1)OCC(C(=O)NCc1ccccn1)N2C(=O)c1cccc(F)c1 (centres undefined)	none
CC(Cl)C(=O)Nc1c(Cc2ccccc2)nc2ccccn12 (centres undefined)	Pf apPOL inh 71.6
CC(C)NCC(O)COc1ccc(C23CC4CC(CC(C4)C2)C3)cc1 (centres undefined)	mHTT CaM bind 100
CC(=O)N(C)c1ccc(N=Cc2cc3c(cc2[N+](=O)[O-])OCO3)cc1	none
O=C1/C(=C/c2ccc([N+](=O)[O-])cc2)Sc2ccccc21	Pf apPOL inh 89
Cc1ccccc1OCC(=O)N1N=C(c2cccc(Br)c2)CC1(O)C(F)(F)F (centres undefined)	mHTT CaM bind 99.0
COc1ccc(OC)c(Nc2ncc3c(n2)CCN(Cc2ccccc2F)C3)c1	none
O=C(Nc1ccccc1)c1cccc(I)c1	none
Oc1ccc(Cl)cc1C1=NC2(CCNCC2)NC(c2ccccc2O)C1 (centres undefined)	mHTT CaM bind 100
O=S(=O)(c1ccc(Cl)c(S(=O)(=O)N2CCOCC2)c1)N1CCOCC1	none
Cc1cccc(NC(=O)Cc2nc(-c3ccccn3)n[nH]2)c1	mHTT CaM bind 99
CC1(C)CC(=O)C2=C(C1)Nc1[nH]c(=O)[nH]c(=O)c1C2c1cccs1 (centres undefined)	none
COc1ccc(Cl)cc1S(=O)(=O)Nc1ccc2c(c1)NC(=O)C(C)(C)CO2	mHTT CaM bind 69
COc1cccc(-n2c(SCC(=O)N3CCCC3)nc3n[nH]c(C)c3c2=N)c1	none
COc1cc(O)c(C(CC(=O)N2CCN(c3ccccc3)CC2)c2ccc(N(C)C)cc2)c(OC)c1 (centres undefined)	mHTT CaM bind 74
CC(C)CC1C(=O)N(Cc2cn(CCC3OCCCO3)nn2)CCS(=O)(=O)N1Cc1ccc(-c2ccncc2)cc1 (centres undefined)	none
O=C1CCCN2N=C(SCC(=O)Nc3cc(C(F)(F)F)ccc3Cl)SC2=N1	none
